Data on 18 molecules can be found in PubChem BioAssay (NCI).

Assay in all cases: NCI-60 one-dose screen, 48 h (100 = growth as untreated, 0 = no growth, -100 = all killed)
Assay [1] deals with T-47D breast. The following applies: 10 µM.
In assay [2] the test system is BT-549 breast. The following applies: 10 µM.
In assay [3] the test system is MDA-MB-435 melanoma. The following applies: 10 µM.
For assay [4], the system named is SW-620 colon. The following applies: 10 µM.
Assay [5] deals with MCF7 breast.
Assay [6] has as its system HCT-116 colon. The following applies: 10 µM.
The test system of assay [7] is HCC-2998 colon. The following applies: 10 µM.
In assay [8] the test system is KM12 colon. Conditions: 10 µM.

Where “and” joins values, the source holds several entries; their conditions need not be identical. Equal values may be shown once. The panel holds about 83,000 compounds, 20% with a hit somewhere; the sample as a whole holds those more often.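 For each line, cells grew in 96-well plates with the test compound present at a single concentration for 48 hours.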 Values without a mark were called inactive. Calls of active or inactive are those of the source. How the source made its calls: active means growth percent below 10; inactive means the rest.

Take `CC1(O)CCCCC1O` (configuration not stated): the growth in assay [1] was 98.4%; in assay [2], 94%; in assay [3], 117%; in assay [4] it was 104%; in assay [5] (10 µM unless noted) it was 106%; in assay [6], 101%. The growth is 104% in assay [7] and 115% in assay [8].

In the case of `CNS(=O)(=O)c1ccc(Cl)c(Cl)c1`, the growth is 99.2% in assay [1]; 112% in assay [2]; 98.7% in assay [3]; 104% in assay [4]; 98% in assay [5] (10 µM unless noted); 107% in assay [6]. The growth in assay [7] is 118%; in assay [8], 108%.

In the case of `Nc1ccc(C(=O)c2ccc(N)c(Br)c2)cc1Br`, the growth in assay [1] is 43.5%; in assay [2], 56.4%; in assay [3] it was -3.36% (active); in assay [4] it was 21.2%; in assay [5] (10 µM unless noted), 13.2%; in assay [6] it was 14.8%. In addition, in assay [7], the growth is 14.1%.

In the case of `COC(=O)CCCCC1=CCC2C(=O)C=C(O)C2C1` (configuration not stated), the growth was 98.9% in assay [1]; 98.7% in assay [2]; 110% in assay [3]; 106% in assay [4]; 94.9% in assay [5] (10 µM unless noted); 102% in assay [6]. The growth in assay [7] is 132%.

In the case of `OCc1ccc(-c2ccc(-c3ccc(CO)s3)o2)s1`, the growth in assay [1] is -15.5% (active); in assay [2], 58.4%; in assay [3] it was 38%; in assay [4], 10.9%; in assay [5] (10 µM unless noted), 9.78% (active); in assay [6], 5.2% (active). Besides, the growth in assay [7] was -14.5% (active); in assay [8] it was 81.5%.

As for `COc1ccccc1N1CCN(C(=S)Nc2ccccc2)CC1`, the growth is 90.9% in assay [1]; 91.7% in assay [2]; 102% in assay [3]; 103% in assay [4]; 99.5% in assay [5] (10 µM unless noted); 103% in assay [6]. Further, in assay [7], the growth was 134%.

For `O=C(NN=C1CCCCC1)C(=O)NN=C1CCCCC1`, the growth in assay [1] was 99.7%; in assay [2], 100%; in assay [3] it was 117%; in assay [4], 117%; in assay [5] (10 µM unless noted), 92.5%; in assay [6], 106%. The growth in assay [7] was 113%; in assay [8], 105%.

On to `CC(=O)/C(Cc1ccccc1)=N/O`, for which the growth in assay [1] was 89.8%; in assay [2], 90.8%; in assay [3], 103%; in assay [4], 98.4%; in assay [5] (10 µM unless noted), 94.5%; in assay [6], 87.4%. Also, the growth in assay [7] was 111%; in assay [8] it was 105%.

Regarding `Cc1cc(C(C)(C)C)cc(C)c1Br`, the growth in assay [1] was 115%; in assay [2], 104%; in assay [3] it was 110%; in assay [4], 104%; in assay [5] (10 µM unless noted), 103%; in assay [6], 97.6%. Further, the results for the growth in assay [7] and in assay [8] were 99.4% and 105%, respectively.

Take `C=CC[N+](C)(C)C`: the growth in assay [1] is 103%; in assay [2] it was 114%; in assay [3], 102%; in assay [4], 107%; in assay [5] (10 µM unless noted), 101%; in assay [6], 104%. The growth is 103% in assay [7] and 114% in assay [8].

As for `COC(=O)c1cccnc1`, the growth in assay [1] was 118%; in assay [2], 85.5%; in assay [3], 105%; in assay [4] it was 97.4%; in assay [5] (10 µM unless noted), 96.4%; in assay [6], 97.8%. In addition, the growth in assay [7] was 104%; in assay [8], 112%.

As to `CC(=O)c1sc2c(c1OC(=O)c1ccc(Cl)cc1Cl)c(=O)n(-c1ccccc1)c(=S)n2-c1ccccc1`, the growth is 61.1% in assay [1]; -24.4% (active) in assay [2]; 4.71% (active) in assay [3]; 14% in assay [4]; 51.2% in assay [5] (10 µM); 6.27% (active) and -47.6% (active) in assay [5] (100 µM). The growth was -0.425% (active) in assay [6], 24.6% in assay [7] and -0.943% (active) in assay [8].

Consider `Cc1cccc([N+](=O)[O-])c1Cl`, for which the growth was 103% in assay [1]; 100% in assay [2]; 91.4% in assay [3]; 100% in assay [4]; 105% in assay [5] (10 µM unless noted); 108% in assay [6]. For the same molecule, the growth is 86.1% in assay [7] and 104% in assay [8].

`c1cc2cccc3c4cccc5cccc(c(c1)c23)c54`: the growth in assay [1] was 90.2%; in assay [2], 104%; in assay [3], 111%; in assay [4], 108%; in assay [5] (10 µM unless noted), 84%; in assay [6], 103%. Further, the results for the growth in assay [7] and in assay [8] were 96.7% and 104%, respectively.

Take `NC(=S)NN=C1CCCC1`: the growth in assay [1] was 40.8%; in assay [2], 107%; in assay [3], 103%; in assay [4], 72.8%; in assay [5] (10 µM unless noted), 21.7%; in assay [6], 8.81% (active). The growth in assay [7] is 97.7%; in assay [8], 101%.

Regarding `CCOC(=O)c1ccc(Nc2sc(C(=O)c3cccc([N+](=O)[O-])c3)c(N)c2C#N)cc1`, the growth was 48% in assay [1]; 52.9% in assay [2]; -2.02% (active) in assay [3]; 5.69% (active) in assay [4]; 7.42% (active) in assay [5] (10 µM unless noted); 0.851% (active) in assay [6]. Moreover, the growth is 45.8% in assay [7] and 17.5% in assay [8].

`CC(=O)c1c[nH]c2ccccc12`: the growth is 97.6% in assay [1]; 104% in assay [2]; 97.5% in assay [3]; 105% in assay [4]; 100% in assay [5] (10 µM unless noted); 97.8% in assay [6]. The growth in assay [7] was 108%; in assay [8] it was 120%.

Take `O=C(NCCNC(=O)c1ccc(Cl)cc1Cl)c1ccc(Cl)cc1Cl`: the growth in assay [1] was 99.3%; in assay [2], 111%; in assay [3] it was 106%; in assay [4], 113%; in assay [5] (10 µM unless noted) it was 102%; in assay [6] it was 104%. Besides, the growth in assay [7] is 100%; in assay [8] it was 105%.
